# Measured values reported in the supplement of paper PMC9694430.
# Experiments:
# Assay in all cases: thermal shift delta Tm vs DMSO control; higher = stronger stabilization (binding)
# Settings in all cases: 12.5 µM; protein concentration 2 µM
# LOC_OS01G01410-cb001 = system: LOC_OS01G01410-cb001
# Procedure, shortened: (§1)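 The melting temperature shift given here is a triplicate mean, measured against protein that received only DMSO. Melting temperatures came from Boltzmann fits of differential scanning fluorimetry data on E. coli-expressed, purified rice kinase domain constructs. Each 19.5 μl well contained 2 μM kinase, 100 mM potassium phosphate pH 7.5, 150 mM NaCl, 10% glycerol, 5 × SYPRO Orange and compound in DMSO. Plates were scanned from 25°C to 95°C at 0.05°C/s.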
# LOC_OS01G02750-cb003 = system: LOC_OS01G02750-cb003
# Procedure, shortened: as §1
# LOC_OS01G10900-cb004 = system: LOC_OS01G10900-cb004
# Procedure, shortened: as §1
# LOC_OS01G13800-cb001 = system: LOC_OS01G13800-cb001
# Procedure, shortened: as §1
# LOC_OS01G14860-cb001 = system: LOC_OS01G14860-cb001
# Procedure, shortened: as §1
# LOC_OS01G21960-cb002 = system: LOC_OS01G21960-cb002
# Procedure, shortened: as §1
# LOC_OS01G39600-cb002 = system: LOC_OS01G39600-cb002
# Procedure, shortened: as §1
# LOC_OS01G48390-cb002 = system: LOC_OS01G48390-cb002
# Procedure, shortened: as §1
# LOC_OS01G51400-cb002 = system: LOC_OS01G51400-cb002
# Procedure, shortened: as §1
# LOC_OS01G52050-cb004 = system: T1, LOC_OS01G52050-cb004
# T1 sequence (whole entry): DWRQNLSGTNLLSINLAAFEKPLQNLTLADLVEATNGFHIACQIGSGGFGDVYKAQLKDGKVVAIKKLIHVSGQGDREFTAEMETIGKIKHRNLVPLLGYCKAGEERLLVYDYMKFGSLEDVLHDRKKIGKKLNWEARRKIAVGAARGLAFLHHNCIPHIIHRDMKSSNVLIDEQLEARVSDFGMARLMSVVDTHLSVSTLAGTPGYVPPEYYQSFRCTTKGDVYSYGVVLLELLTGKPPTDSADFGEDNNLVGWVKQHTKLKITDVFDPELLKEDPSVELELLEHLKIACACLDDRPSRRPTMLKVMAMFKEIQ
# Procedure, shortened: as §1
# LOC_OS01G57100-cb003 = system: LOC_OS01G57100-cb003
# Procedure, shortened: as §1
# LOC_OS01G60330-cb001 = system: LOC_OS01G60330-cb001
# Procedure, shortened: as §1
# LOC_OS01G60700-cb002 = system: LOC_OS01G60700-cb002
# Procedure, shortened: as §1
# LOC_OS01G63280-cb003 = system: LOC_OS01G63280-cb003
# Procedure, shortened: as §1
# LOC_OS01G67340-cb003 = system: LOC_OS01G67340-cb003
# Procedure, shortened: as §1
# LOC_OS01G70970-cb002 = system: LOC_OS01G70970-cb002
# Procedure, shortened: as §1
# LOC_OS02G07810-cb001 = system: LOC_OS02G07810-cb001
# Procedure, shortened: as §1
# LOC_OS02G08530-cb003 = system: LOC_OS02G08530-cb003
# Procedure, shortened: as §1
# LOC_OS02G14120-cb001 = system: LOC_OS02G14120-cb001
# Procedure, shortened: as §1
# LOC_OS02G17970-cb001 = system: LOC_OS02G17970-cb001
# Procedure, shortened: as §1
Structure (SMILES),thermal shift delta Tm (LOC_OS01G01410-cb001) [°C],thermal shift delta Tm (LOC_OS01G02750-cb003) [°C],thermal shift delta Tm (LOC_OS01G10900-cb004) [°C],thermal shift delta Tm (LOC_OS01G13800-cb001) [°C],thermal shift delta Tm (LOC_OS01G14860-cb001) [°C],thermal shift delta Tm (LOC_OS01G21960-cb002) [°C],thermal shift delta Tm (LOC_OS01G39600-cb002) [°C],thermal shift delta Tm (LOC_OS01G48390-cb002) [°C],thermal shift delta Tm (LOC_OS01G51400-cb002) [°C],thermal shift delta Tm (LOC_OS01G52050-cb004) [°C],thermal shift delta Tm (LOC_OS01G57100-cb003) [°C],thermal shift delta Tm (LOC_OS01G60330-cb001) [°C],thermal shift delta Tm (LOC_OS01G60700-cb002) [°C],thermal shift delta Tm (LOC_OS01G63280-cb003) [°C],thermal shift delta Tm (LOC_OS01G67340-cb003) [°C],thermal shift delta Tm (LOC_OS01G70970-cb002) [°C],thermal shift delta Tm (LOC_OS02G07810-cb001) [°C],thermal shift delta Tm (LOC_OS02G08530-cb003) [°C],thermal shift delta Tm (LOC_OS02G14120-cb001) [°C],thermal shift delta Tm (LOC_OS02G17970-cb001) [°C]
C1=N/C2=N/c3ccc(OCCN4CCCC4)c(c3)COC/C=C/COCc3cccc(c3)C(=C1)N2 [Pacritinib (SB1518)],2.82,2.89,2.75,-0.21,4.13,2.75,4.09,2.71,0.34,8.62,1.85,6.01,0.7,2.88,1.79,2.62,0.11,4.85,11.4,0.42
CCN(CC)CCCCNc1ncc2cc(-c3cc(OC)cc(OC)c3)c(NC(=O)NC(C)(C)C)nc2n1,0.27,1.32,0.9,0.29,0.28,0.43,-0.12,1.3,0.23,0.11,0.87,0.35,0.92,0.87,0.05,0.05,0.72,0.6,-0.08,0.18
CCCCCCCCCCCCCCCCCCOP(=O)([O-])OC1CC[N+](C)(C)CC1 [Perifosine (KRX-0401)],-2.46,-3.08,-2.19,-2.02,-1.55,-1.07,-4.67,-1.63,-3.01,-2.26,-2.51,-0.68,-0.73,-3.09,-1.14,-3.45,-0.99,-1.07,-2.06,-0.45
Nc1nc(N)c2nc(-c3cccc(O)c3)c(-c3cccc(O)c3)nc2n1,0.47,0.72,1.95,0.77,1,1.07,-0.28,0.4,0.49,1.16,2.01,3.89,1.27,0.44,-0.24,0.19,1.52,0.91,1.95,1.03
CC(C)(C)c1cnc(CSc2cnc(NC(=O)C3CCNCC3)s2)o1,1.11,10.9,3.68,0.5,5.74,0.34,0.92,6.3,0.67,0.49,0.61,1.41,1.28,0.71,-0.45,0.26,0.43,0.72,0.42,-0.01
CC(C)n1nc(-c2ccc3oc(N)nc3c2)c2c(N)ncnc21,0.59,1.42,0.77,-0.13,0.42,0.3,-0.69,1.9,0.43,0.95,0.15,0.88,0.9,0.99,0.39,0.54,0.31,1.77,1.77,1.04
CNC(=O)c1cc(Oc2ccc(NC(=O)Nc3cc(C(C)(C)C)nn3-c3ccc4ncccc4c3)c(F)c2)ccn1 [Rebastinib (DCC-2036)],1.21,0.84,0.98,0.38,7.66,1.31,0.57,1.3,0.47,1.95,2.72,1.36,0.84,11.5,0.32,3.62,1.36,2.28,8.15,1.32
CCOc1cn(-c2ccc(F)cc2C)nc1C(=O)Nc1ccc(Oc2ccnc3cc(OC)c(OC)cc23)c(F)c1,0.08,1.86,0.01,-0.07,0.5,-0.29,0.58,0.48,0.45,2.08,0.32,1.07,0.34,0.6,0.43,0.98,0.56,1.15,2.96,0.55
COc1ncc(-c2cc(-c3ncc(CN4C[C@@H](C)O[C@@H](C)C4)o3)c3cn[nH]c3c2)cc1NS(C)(=O)=O,0.55,3.05,-0.41,-0.09,-0.11,0.43,0.15,0.01,0.34,-0.19,1.25,1.42,1.12,0.17,1.4,0.12,0.69,0.78,-0.2,0.21
Cc1cc(CS(=O)(=O)c2ccccc2)cc(OCc2ccc(CN3CCC[C@@H]3CO)cc2)c1,0.31,1.37,0.19,-0.27,-0.13,0.3,-13.5,0.65,0.36,-0.24,0.61,0.03,1.22,-0.1,-0.36,0.62,0.61,0.53,-0.41,0.96
CN1CCN(Cc2ccc(NC(=O)Nc3ccc(Oc4ccnc(N)n4)cc3)cc2C(F)(F)F)CC1,0.75,4.82,0.41,0.15,7.67,0.98,0.62,1.03,0.2,1.93,-0.21,0.73,1.34,8.29,0.95,2.3,0.57,2.59,6.74,1
Cn1cnc2c(F)c(Nc3ccc(Br)cc3Cl)c(C(=O)NOCCO)cc21 [Selumetinib (AZD6244)],0.81,-0.16,0.43,0.45,0.22,0.07,0.25,1.04,0.36,0.08,0.72,0.77,1.13,-0.08,-0.85,0.48,0.62,0.39,0.1,0.19
